Screens from PubChem BioAssay.
CHRM1 antagonist: human CHRM1 antagonism. P11229. 360,000 compounds, 1.3% hits. CHO-K1 hM1, Fluo-8 calcium fluorescence, ACh EC80 antagonist. inhibition, % at 3 µM;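 active = percent inhibition above its own plate's cutoff, namely the mean of that plate's compound wells plus 3 SD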;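 also: peak over basal fluorescence ratio during 140 s after agonist addition; 0% = ACh EC80 plus DMSO and 100% = DMSO alone without agonist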
Target sequence (P11229 whole entry, looked up): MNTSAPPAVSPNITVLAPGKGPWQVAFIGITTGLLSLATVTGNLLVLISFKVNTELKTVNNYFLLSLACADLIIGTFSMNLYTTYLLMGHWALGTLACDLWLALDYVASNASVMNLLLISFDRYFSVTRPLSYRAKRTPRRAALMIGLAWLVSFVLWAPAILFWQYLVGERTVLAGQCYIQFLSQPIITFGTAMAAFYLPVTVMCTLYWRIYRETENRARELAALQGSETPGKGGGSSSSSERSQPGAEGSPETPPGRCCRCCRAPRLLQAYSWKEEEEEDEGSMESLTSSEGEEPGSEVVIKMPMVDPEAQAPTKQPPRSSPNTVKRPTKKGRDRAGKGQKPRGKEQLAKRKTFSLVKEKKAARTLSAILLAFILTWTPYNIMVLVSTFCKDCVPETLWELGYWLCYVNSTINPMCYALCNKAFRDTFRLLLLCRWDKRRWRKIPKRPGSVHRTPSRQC
M1 PAM parental: M1 PAM counterscreen hit in parental CHO-K1 cells | ATP EC20, Fluo-8 calcium fluorescence; 0% at ATP EC20, 100% at ATP max | activation, % at 3 µM | 360,000 compounds, 0.02% hits | AID 602247;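 active = activation above the run cutoff, the mean activation of all test compounds plus 3 SD, cut at about 40% in these data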;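 also: peak over basal fluorescence ratio in a 140 s read after ATP addition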
CHRM1 PAM: potentiates human M1 receptor response to acetylcholine. P11229. CHO-K1 hM1, Fluo-8 calcium fluorescence, ACh EC20; 0% = ACh EC20, 100% = maximal ACh. activation, % at 3 µM. 360,000 compounds, 0.088% hits. AID 588819; in the data active = activation above about 19%, passing the limit was not always enough
M1 ag: agonists of human M1 muscarinic receptor. CHO-K1 hM1, Fluo-8 calcium fluorescence, agonist mode; 0% DMSO, 100% acetylcholine EC100. activation, % at 3 µM. 360,000 compounds, 0.33% hits. AID 588814;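 active = activation above the run's mean compound activation plus 3 SD, cut at about 16% in these data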;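 also: peak over basal fluorescence ratio within a 140 s kinetic read after compound addition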
M1 ag parental: counter-screen for M1 agonists: effect in parental CHO-K1 cells. 360,000 compounds, 0.48% hits. activation, % at 3 µM. AID 602248. Fluo-8 calcium fluorescence; scaled to maximal ATP response, vehicle zero; in the data active = activation above about 15%;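 also: untransfected CHO-K1 host cells lacking M1 receptor as counterscreen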
CHO-K1 Ca antag: M1 antagonist counterscreen hit in parental CHO-K1 cells; 360,000 compounds, 0.6% hits; inhibition, % at 3 µM; ATP-induced calcium, Fluo-8 fluorescence;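 active = inhibition above a per-plate cutoff, the plate's mean sample inhibition plus 3 SD, cut at about 24% in these data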;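 also: 0% = DMSO plus EC80 ATP and 100% = DMSO alone without ATP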
Active calls of the source: *. This is a sample that favours compounds with a hit; in the whole collection about 2.3% have one here.

SMILES	CHRM1 antagonist	M1 PAM parental	CHRM1 PAM	M1 ag	M1 ag parental	CHO-K1 Ca antag
COc1ccc(-c2csc(N(CCCN3CCOCC3)C(=O)c3ccco3)n2)cc1	42*	-4	-9	-3	3	6
COC(=O)c1sc(N)c(C(=O)OC)c1COC(=O)C12CC3CC(CC(O)(C3)C1)C2	-16	0	9	3	0	-14
O=C(NNC(=O)C1CC(=O)N(c2ccc3c(c2)OCCO3)C1)c1ccc(F)cc1 (stereo unspecified)	-4	-36	11	4	0	27*
CC1CCC(C(C)C)C(OC(=O)C[n+]2cccc(C(N)=O)c2)C1 (stereo unspecified)	-14	12	-7	-6	-1	-1
Nc1c(C(=O)NCc2ccccc2)nnn1Cc1ccccc1	19	-1	5	12	0	-2
CCCCOc1ccc(S(=O)(=O)Nc2cccnc2)cc1	27	2	-17	-1	30*	6
COCCn1c(C)cc(C(=O)CN2C(=O)C(=O)N(CCC3=CCCCC3)C2=O)c1C	-13	14	1	-1	1	-11
C/C(=N\O)c1sc(-c2ccccc2)nc1C	3	2	3	-9	20*	5
CC(Sc1ncn[nH]1)C(=O)c1c(N)n(C)c(=O)n(C)c1=O (stereo unspecified)	6	-2	10	8	0	5
OCCC1CN(Cc2cnc(-c3ccccc3)s2)CCN1C1CCCC1 (stereo unspecified)	39*	-10	-28	-10	0	13
OCC[C@@H]1C[C@H](O)[C@@H](O)[C@]2(OCc3cc(Cl)ccc32)O1	5	0	6	-2	0	21
CCOC(=O)C1=CCN(S(=O)(=O)c2ccc(F)cc2)C1c1cccc(F)c1 (stereo unspecified)	7	-7	0	-4	2	27*
CCN(CC)c1ccc2cc(-c3nnc(-c4ccccc4)o3)c(=O)oc2c1	15*	4	-20	108*	28*	23
COc1cccc(C(=O)C2CCCN(Cc3cn[nH]c3C3CCCCC3)C2)c1 (stereo unspecified)	27	-12	-23	-13	0	17
OC(c1ccc(Cl)cc1)c1ncc(-c2cccc(F)c2)[nH]1 (stereo unspecified)	9	10	-7	-2	3	-12
COC(=S)N/C(=N\S(=O)(=O)c1ccc(Cl)cc1)c1ccccc1	-6	-2	6	-3	1	-10
Cc1ccc(-n2ncc(C#N)c2/N=C/N2CCN(C)CC2)cc1	-8	20	-6	-7	1	-7
O=C(CSc1nc2c(c(=O)[nH]1)CCC2)Nc1cccc(Cl)c1	-12	9	15	17*	0	-1
O=C(CSc1nn(-c2ccccc2)c(=S)s1)Nn1cnnc1	-10	6	3	-1	0	-4
Cc1nc2c(OCc3ccc(C#N)cc3)cccn2c1N(C)Cc1cccs1	45*	-6	-25	-2	5	3
Cc1cccc(OC2(c3ccccc3)OC(=O)c3ccccc32)c1C (stereo unspecified)	36*	-7	-19	-10	0	-12
O=C(CCl)NC(Cc1c[nH]c2ccc(OCc3ccccc3)cc12)C(=O)O (stereo unspecified)	-19	2	8	0	0	3
Cn1cc(CN2CCCC(C(=O)c3ccc(-c4ccccc4)c(F)c3)C2)cn1 (stereo unspecified)	28*	30	-29	-12	6	-13
CCc1nn(C(C)C(=O)NCCN2CCN(c3cccc(C)c3C)CC2)c(=O)c2cc3occc3n12 (stereo unspecified)	-13	25	6	-2	2	-2
COc1ccc(-n2nnnc2CNC(=O)C2CC(=O)N(c3ccc(F)cc3)C2)cc1 (stereo unspecified)	-10	-16	10	2	0	28*
SMILES	CHRM1 antagonist	M1 PAM parental	CHRM1 PAM	M1 ag	M1 ag parental	CHO-K1 Ca antag
COc1ccc(/C=N/NS(=O)(=O)c2ccc(F)cc2)cc1CN1CCSCC1	0	8	-1	-5	0	7
COc1ccc(CNc2ccc(Cl)cc2)cc1Cn1ccnc1	-2	18	-1	17*	4	7
Cc1ccc2c(c1)N(CC(=O)NC1CCCC1)C(=O)c1cccnc1O2	-10	8	2	-1	1	-1
CN(C)c1ccc(/C=C/C(=O)c2ccc3c(c2)OCO3)cc1	41*	-6	-13	53*	46*	21
COc1ccc(C2/C=C\CN(C(=O)C3CCCC3)CC(=O)N2Cc2ccc(F)cc2)cc1 (stereo unspecified)	-22	7	32*	4	0	-13
CCN(CCCNC(=O)Cn1ncc2c([nH]c3ccc(C)cc32)c1=O)c1cccc(C)c1	-5	8	15	0	0	-2
O=C(CCNC(=O)c1ccco1)NCCN1C(=O)S/C(=C\c2ccc(F)cc2)C1=O	-4	2	3	-1	12	5
CCCCN1C(=O)/C(=C/C=C2/CC(C)(C)CN2C)SC1=S	36*	2	-18	31*	38*	28*
CCCC(O)(CCN1CCCCC1)c1ccc(OCC)cc1 (stereo unspecified)	16	-5	-16	-12	1	5
O=C(NC1CC2CCCC(C1)N2Cc1ccccc1)C1CCCCC1 (stereo unspecified)	38*	28	-18	-5	0	-10
CN(C)C(CNC(=O)c1ccc(Br)cc1)c1ccco1 (stereo unspecified)	0	0	-3	-10	1	-15
COc1ccc(S(=O)(=O)N2CCOC2CNC(=O)C(=O)NCCc2ccc(S(N)(=O)=O)cc2)cc1 (stereo unspecified)	4	0	0	-3	0	10
O=C1/C(=C\c2c(NCCOCCO)nc3ccccn3c2=O)SC(=S)N1Cc1ccco1	34	0	-19	30*	20*	11
O=C(CN1CCC(O)(c2ccccc2F)CC1)NCCc1c[nH]c2ccccc12	-1	20	2	-5	5	-15
COc1ccc(CNc2cc(NCCCO)c([N+](=O)[O-])c3nonc23)cc1	-2	-16	1	-10	-1	25*
O=C(c1ccc(Cl)c(S(=O)(=O)N2CCc3ccccc32)c1)N1CCN(c2ccccc2O)CC1	25*	-2	-14	-3	4	-4
